Results from PubChem BioAssay AID488890 (Southern Research Specialized Biocontainment Screening …, 2010).
Screen size: about 320,000 compounds; about 1,300 (0.41%) were called active. Another 3% or so got no clear call; they are omitted. No rule for the calls is given here. A selection follows. Measured potencies and affinities stand elsewhere.

Assay: growth inhibition of non-replicating M. tuberculosis (AID 488890);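 also: plate controls were DMSO cells for no effect and high antibiotic wells for full effect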
Details: Mycobacterium tuberculosis non-replicating, at 25 µM, stronger effect = higher value

Structure (SMILES)	inhibition
CN1CCN(c2ccc(NC(=O)COc3cccc4ccccc34)cc2)CC1	47.4%
COc1ccc(C2Sc3nncn3N2Cc2ccc(C#N)cc2)cc1 (configuration not stated)	0.03%
C[C@H](NC(=O)OCc1ccccc1)C(=O)NNC(=O)[C@H](C)NC(=O)OCc1ccccc1	2.12%
C[C@H](NC(=O)OCc1ccccc1)c1nnc([C@H](C)NC(=O)OCc2ccccc2)o1	4.86%
Cc1ccc(C(=O)NNC(=O)CCC(=O)Nc2cc(C)on2)cc1	3.14%
CCOCC(=O)Nc1ccc(OCc2ccccc2)cc1	17.7%
CC(C)NC(=O)COc1ccc(OCc2ccccc2)cc1	62.9%
Cc1nc(SCCc2ccccc2)[nH]c(=O)c1C	49.5%
CC1=C(C(=O)Nc2ccc(C)cc2C)C(c2ccc(C)o2)NC(=O)N1 (configuration not stated)	-0.04%
COc1cccc(C(=O)CN(C(=O)c2ccc(Cl)cc2Cl)N2C(=O)c3ccccc3C2=O)c1	-6.55%
O=C(O)c1ccc(CNCc2ccc(Cl)cc2)cc1	9.88%
Cc1cccc(Sc2c([N+](=O)[O-])ncn2C)c1	22.6%
Cn1cnc([N+](=O)[O-])c1Cl	-10.2%
N#Cc1ccc(OCC(=O)NCCN2CCOCC2)cc1	2.06%
CCOC(=O)C1(CCc2ccccc2)CCN(Cc2cnc(N(C)C)s2)CC1	3.68%
Clc1ccccc1CSc1nncn1NC/C=C/c1ccccc1	19.6%
CC(C(=O)NC1CCCc2ccccc21)N1C(=O)C2CCCCC2C1=O (configuration not stated)	-6.5%
COc1ccc(N2CCN(CCCNC(=O)Nc3ccccc3)CC2)cc1	38.1%
COc1ccc(NC(=O)NCCN2CCN(c3cccc(Cl)c3)CC2)cc1	31.4%
CC1(C)CC(=O)C2=C(C1)N(c1ccc(F)cc1)C(=O)C2(O)C(F)(F)F (configuration not stated)	-0.41%
Cc1cc(C(=O)Nn2cnc3ccccc3c2=O)ccc1[N+](=O)[O-]	-2.65%
Cn1c(=O)c([N+](=O)[O-])c(NCCc2ccccc2)c2ccccc21	30.3%
CC(C)c1c(C(=O)N/N=C/c2ccc(OCc3ccc(F)cc3)cc2)nnn1-c1nonc1N	1.61%
CCOc1ccc(C(O)C(CN2CCOCC2)c2ccccc2)cc1 (configuration not stated)	-1.32%

Structure (SMILES)	inhibition
CCCCOc1ccc(C(O)C(CN2CCCCC2)c2ccccc2)cc1 (configuration not stated)	12.8%
CCCOc1ccc(C(=O)C(c2ccccc2)N2CCOCC2)cc1 (configuration not stated)	33.3%
CCC(C(=O)c1ccc(O)cc1)c1ccccc1 (configuration not stated)	21.7%
CCOc1ccc(C(=O)C(c2ccccc2)N2CCOCC2)cc1 (configuration not stated)	56.8%
CN(C)CC(c1ccccc1)c1ccccc1	-13.3%
CCOC(=O)C(CN1CCCC1)c1ccccc1 (configuration not stated)	4.41%
CC(CN1CCCC1)OC(=O)C(c1ccccc1)c1ccccc1 (configuration not stated)	10.8%
CCCCN(C(=O)Cc1ccc2c(c1)OCCO2)c1c(N)n(CCC)c(=O)[nH]c1=O	-17.1%
O=C(NCC(=O)N1CCN(C(c2ccccc2)c2ccccc2)CC1)c1ccc(Br)o1	13.5%
CCOc1ccc2nc(SCC(=O)N3CCN(C(=O)c4ccco4)CC3)sc2c1	28.7%
C/C(=N/NC(=O)c1cnccn1)c1ccncc1	-12.7%
Cc1nc(Cl)c(S(N)(=O)=O)c(C)c1Cl	-6.51%
CC(C)Sc1nc2[nH]ncc2c(=O)[nH]1	-7.65%
O=C(NCCO)c1ccc2c(c1)S(=O)(=O)c1ccccc1C2=O	-6.47%
Cc1ccc(S(=O)(=O)NC(=O)c2ccccc2F)cc1	-3.32%
CCCOc1cccc(C(=O)NCCNC(=O)c2ccco2)c1	-5.82%
N#Cc1ccccc1Cn1c(=O)n(CCC(=O)NCc2ccco2)c(=O)c2ccccc21	0.99%
CCC1(CC)C(=O)NN(c2ccccc2)C1=O	-21.9%
O=C(CCNC(=O)Cn1ccc2ccccc2c1=O)NCCN1CCc2ccccc2C1	19.7%
O=C(C1=NN[C@@H]2C(=O)N(c3cccc(C(F)(F)F)c3)C(=O)[C@H]12)c1ccc2ccccc2n1	-0.67%
COc1ccc(C(=O)C(c2ccccc2)N2CCOCC2)cc1 (configuration not stated)	18.6%
COc1ccc(C(O)(C2CCCCC2)C(CN2CCCC2)c2ccccc2)cc1 (configuration not stated)	47%
COc1ccc(C2C(C(=O)N3CCN(c4ccccc4)CC3)c3ccccc3C(=O)N2C)cc1 (configuration not stated)	16.5%
Cc1ccc(S(=O)(=O)N2CCCCC2C(=O)Nc2ccc(N(C)C)cc2)cc1 (configuration not stated)	20%

Structure (SMILES)	inhibition
Cc1cc(Nc2ccccc2)n(-c2ccc(Br)cc2)n1	66.6%
Cc1cc(Nc2ccccc2)n(-c2ccccc2)n1	6.71%
Cc1cc(NC(=O)c2c(F)cccc2F)n(-c2nc3ccccc3[nH]2)n1	76.6%
Cc1cc(NC(=O)c2cccs2)n(-c2nc3ccccc3[nH]2)n1	76.4%
Cc1cc(NC(=O)c2ccc(F)cc2F)n(-c2nc3ccccc3[nH]2)n1	14.7%
COc1cccc(OC)c1C(=O)Nc1cc(C)nn1-c1nc2ccccc2[nH]1	20.1%
CCOC(=O)C(=O)Nc1cc(C)nn1-c1nc2ccccc2[nH]1	73.2%
Cc1cc(NC(=O)c2ccccc2)n(-c2nc3ccccc3[nH]2)n1	49.6%
Cc1ccsc1C(=O)N1CCC(N2CCC(C(=O)NCC3CCCO3)CC2)CC1 (configuration not stated)	1.59%
C[C@H](NC(=O)[C@@H]1CSC2c3ccccc3C(=O)N21)C(=O)NC1CCCC1 (some centres not stated)	-7.65%
CCc1ccc(OCC(=O)O/N=C(\N)c2ccncc2)cc1	35.7%
COc1ccc(N2CCN(CC(O)COCc3ccccc3)CC2)cc1 (configuration not stated)	-6.85%
Cc1cc(NC(=O)CC#N)n(-c2nc3ccccc3[nH]2)n1	-8.39%
Cc1cc(Nc2nc3ccccc3[nH]c2=O)n(-c2ccccc2)n1	3.53%
Cc1cc(F)ccc1NC(=O)c1cc(S(=O)(=O)N2CCCC2)cn1C	-14.1%
O=[N+]([O-])c1ccc(-c2nc(-c3ccncc3)no2)cc1	-0.83%
O=[N+]([O-])c1cccc(-c2nc(-c3ccncc3)no2)c1	1.9%
COc1ccc(Oc2cccc(Cl)c2CNC(=O)c2ccccc2C(=O)O)cc1	22.3%
CC1=Nc2ccccc2/C1=C/c1c(O)n(C)c(=O)[nH]c1=O	3.78%
CC1=Nc2ccccc2/C1=C/c1sc(=O)n(CC(=O)N2CCCC2)c1O	24%
COc1ccc(NC(=O)CN(C)C(=O)c2ccccc2Sc2ncnc3sc(C)c(C)c23)cc1	19.2%
CC(C)(C)C(=O)CN1C(=O)NC(c2ccccc2)(c2ccccc2)C1=O	0.55%
CCCCCOC(=O)C1=C(C)Nc2ncnn2C1c1cccs1 (configuration not stated)	21.8%
COc1ccc(CNC(=O)[C@H](C)NC(=O)[C@@H]2Cc3ccccc3CN2)cc1	1.37%

Structure (SMILES)	inhibition
CCNC(=O)NC(=O)C(C)OC(=O)CCCc1nc2ccccc2s1 (configuration not stated)	65.1%
CC(OC(=O)CCCSc1nc2ccccc2s1)C(=O)NC(N)=O (configuration not stated)	68.6%
Cc1c(Cl)cccc1NC(=O)CSc1nncn1-c1cccnc1	2.49%
O=c1cc(-c2ccccc2)[nH]c2ccccc12	14.9%
O=c1nc(-c2ccccc2)c2ccccc2[nH]1	-10.3%
CC(C)CN(C(=O)Cn1nnc(-c2ccc(F)cc2)n1)C1CCS(=O)(=O)C1 (configuration not stated)	2.71%
CCOC(=O)c1c(-c2cccc([N+](=O)[O-])c2)csc1N	39.4%
CCOC(=O)c1cc(-c2cccc([N+](=O)[O-])c2)n[nH]1	-6.3%
COc1cccc(C(=O)Nc2ccc(-n3nncc3C(C)(C)C)cc2)c1	9.74%
COc1cccc(-n2nnnc2SCC(=O)NC2CCCC2)c1	7.16%
COc1cccc(Oc2nnnn2-c2ccccc2)c1	6.02%
C=C(C(=O)Oc1ccccc1C(C)(C)C)c1ccccc1	36.4%
COC(=O)c1ccc2c(=O)n(CCCCCC(=O)O)c(=O)[nH]c2c1	-11.8%
CC(NC(=O)c1cccc(S(=O)(=O)N(C)C)c1)C1CC2CCC1C2 (configuration not stated)	-2.47%
CC(NC(=O)COC(=O)c1ccccc1F)C1CC2CCC1C2 (configuration not stated)	71%
CC(NC(=O)c1ccc(F)cc1F)C1CC2CCC1C2 (configuration not stated)	77.7%
CC(NC(=O)CCC(=O)c1ccc(F)cc1)C1CC2CCC1C2 (configuration not stated)	11.8%
O=C(C1CCCN(S(=O)(=O)c2cccc3nsnc23)C1)N1CCN(c2ccccn2)CC1 (configuration not stated)	16.4%
CCCCN(C(=O)NCCCCCCNC(=O)N(CCCC)C1CCS(=O)(=O)C1)C1CCS(=O)(=O)C1 (configuration not stated)	-10.6%
COc1ccc(CC(=O)OCc2nnc(-c3ccccc3)o2)cc1	66.7%
COc1cccc(C(Nc2ccccn2)c2oc(CO)cc(=O)c2O)c1 (configuration not stated)	8.94%
CNC(=O)CO/N=C/c1ccc(N(C)C)cc1	3.3%
O=C(COc1ccccc1)Nc1cccc(-c2nnc(-c3ccccc3)o2)c1	15.8%
CC(C)CNC(=O)c1cccc(NC(=O)COc2cccc([N+](=O)[O-])c2)c1	16.2%

Structure (SMILES)	inhibition
CC(=O)Nc1ccc(/C=N/OCC(=O)Nc2ccc(C)cc2)cc1	31.8%
CC(=O)Nc1cccc(OCC(=O)Nc2ccc(F)cc2)c1	-6.82%
CCOC(=O)c1cccc(NC(=O)COc2ccc([N+](=O)[O-])cc2)c1	73.8%
CC(=O)c1cccc(NC(=O)COc2ccccc2)c1	54.2%
O=C(COc1ccc(CO)cc1)Nc1ccc(F)cc1	-2.12%
Cn1c(N)c(C(=O)COC(=O)Cc2ccc(Br)cc2)c(=O)n(C)c1=O	3.86%
O=C(Cc1ccc(F)cc1)N1CCC(CC2CC(c3cccc(Br)c3)=NO2)(C(=O)NCC2CCCCC2)CC1 (configuration not stated)	37%
COc1ccc(-n2c(C)c(C)c3c(NCCCO)ncnc32)cc1	-0.92%
COc1ccc(-n2c(CN3CCN(C)CC3)nc3ccc([N+](=O)[O-])cc3c2=O)c(OC)c1	1.89%
COc1ccc(C(=O)CC(=O)C(=O)Nc2c(C)cccc2C)cc1	78.4%
O=C(C1CCN(S(=O)(=O)c2ccc(Br)cc2)CC1)N1CCOCC1	-10.1%
COC(=O)c1ccc(C)c(NC(=O)Cc2ccc([N+](=O)[O-])cc2)c1	21.2%
COc1ccc(S(=O)(=O)N2CCC(C(=O)NCCOc3ccccc3F)CC2)cc1OC	24.4%
COC(=O)COc1cccc(NC(=O)C(c2ccccc2)c2ccccc2)c1	3.23%
O=C(COc1ccccc1F)Nc1ccc2c(c1)OCCO2	52.5%
CC(=O)Nc1cccc(OCC(=O)Nc2ccccc2)c1	-8.67%
CCC(=O)c1ccc(OCC(=O)Nc2ccc3c(c2)OCCO3)cc1	69.5%
COC(=O)N/N=C/c1cccc(OCCSc2ccc(Cl)cc2)c1	74.7%
CC(=O)Oc1ccc(/C=N/NC(=O)CCSc2ccccc2)cc1	9.49%
COc1ccc(/C=N/OCC(=O)Nc2ccc3c(c2)OCO3)c(OC)c1	59.9%
Cc1cc(NC(=O)CO/N=C/c2ccc3c(c2)OCO3)ccc1Br	-0.49%
